Records with an inconclusive call do not appear. Active and inactive are the calls of the source. The calls were made as follows: active = hit-call score of the fitted dose curve at least 0.9, where 1 is the maximum; inconclusive = response in the unintended direction; inactive = score below 0.9.

The experiment deals with Peroxisome proliferator-activated receptor gamma (Homo sapiens) (UniProt P37231). The experiment can be described thus: OT_PPARg_PPARgSRC1_0480: Odyssey Thera (OT) 8-hour Protein-Complementation Assay for Peroxisome Proliferator-activated Receptor Gamma / SRC-1 Co-activator (AID 2283387).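 Also: nuclear to cytoplasmic split Venus YFP fluorescence ratio reporting PPARg SRC-1 interaction.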 Here is the method: OT_PPARg_PPARgSRC1_0480 is a cell-based assay that uses HEK293T, a human kidney cell line, with measurements taken at 8 hours after chemical dosing in a 384-well plate.OT_PPARg_PPARgSRC1_0480 is one of one assay component(s) measured or calculated from the OT_PPARg_PPARgSRC1_0480 assay. It is designed to make measurements of protein fragment complementation, a form of binding reporter, as detected with fluorescence intensity signals by Protein-fragment Complementation technology.Data from the assay component OT_PPARg_PPARgSRC1_0480 was analyzed into 1 assay endpoint. This assay endpoint, OT_PPARg_PPARgSRC1_0480, was analyzed in the positive analysis fitting direction relative to DMSO as the negative control and baseline of activity. Using a type of binding reporter, measures of receptor for gain-of-signal activity can be used to understand the binding at the pathway-level as they relate to the gene PPARG. Furthermore, this assay endpoint can be referred to as a primary readout, because the performed assay has only produced 1 assay endpoint. To generalize the intended target to other relatable targets, this assay endpoint is annotated to the nuclear receptor intended target family, where the subfamily is non-steroidal.
Peroxisome proliferator-activated receptor gamma (Homo sapiens), sequence (P37231 whole entry, looked up, the tested form may be a part): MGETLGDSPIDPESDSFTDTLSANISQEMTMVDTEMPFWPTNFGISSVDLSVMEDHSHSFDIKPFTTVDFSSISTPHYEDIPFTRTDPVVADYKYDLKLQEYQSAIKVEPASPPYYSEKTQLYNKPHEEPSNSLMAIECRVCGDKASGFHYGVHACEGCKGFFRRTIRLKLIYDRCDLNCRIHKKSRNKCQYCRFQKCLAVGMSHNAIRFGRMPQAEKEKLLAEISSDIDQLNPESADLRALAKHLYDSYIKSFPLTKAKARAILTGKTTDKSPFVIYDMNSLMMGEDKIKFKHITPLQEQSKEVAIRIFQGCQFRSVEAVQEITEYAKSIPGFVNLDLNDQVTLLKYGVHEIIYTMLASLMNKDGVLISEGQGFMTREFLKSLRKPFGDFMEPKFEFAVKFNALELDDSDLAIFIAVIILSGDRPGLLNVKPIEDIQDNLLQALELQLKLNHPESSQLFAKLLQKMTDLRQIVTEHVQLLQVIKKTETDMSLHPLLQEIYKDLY
The OT PPARg/SRC-1 assay assessed receptor-chemical interactions using a rapidly maturing, intensely fluorescent mutant of YFP known as Venus, rationally dissected into two separate fragments. The fragments were obtained as follows: first, fragments coding for YFP1 and YFP2 (corresponding to amino acid residues 1-158 and 159-239 of the full length YFP, respectively) were generated by oligonucleotide synthesis (Blue Heron Biotechnology), and then PCR mutagenesis was used to generate the mutant fragments IFP1 and IFP2. Fusion constructs were transfected into HEK293T cells with a (Gly4Ser)2 linker between the PPARg/SRC-1 and YFP fragment genes to facilitate complementation when interacting proteins bring fragments into close proximity. The construct is transiently transfected in HEK293T cells 48 hours prior to treatment with test compounds. Cells are seeded into optical quality 384-well poly-D-lysine coated plates in MEM alpha medium (Invitrogen) supplemented with 10 percent FBS (Gemini Bio-Products) 1 percent penicillin and 1 percent streptomycin, and grown in 37C incubator equilibrated to 5 percent CO2. Cells are allowed to adhere for 24 hours prior to treatment with compounds of interest or controls for 8 hours. Cells are fixed in 4 percent formaldehyde and stained with Draq5 (BioStatus) to identify cells and subcellular compartment boundaries prior to signal detection. 8 Images per well were acquired on an Evotec Opera at 2 wavelengths (488 and 635nm), and the ratio of fluorescence in the nucleus relative to fluorescence in the cytoplasm (N/C Ratio) in the 488nm channel was calculated for a minimum of 350 cells per image.
For `O=S(=O)(O)OOS(=O)(=O)O`, the molecule was called inactive.
For `C=CCN(CC=C)C(=O)C(Cl)Cl` the value was “inactive”; for `Nc1ccc(Cl)c(Cl)c1`, “inactive”; for `O=CNC(N1CCN(C(NC=O)C(Cl)(Cl)Cl)CC1)C(Cl)(Cl)Cl` (stereo not given), “inactive”.
For `COc1cc(OC)nc(Oc2cccc(Oc3nc(OC)cc(OC)n3)c2C(=O)O)n1` the value was “inactive”; for `C=CC(=O)OCC(CC)CCCC` (stereo not given), “inactive”.
Turning to `CCOC(=O)C1OC1(C)c1ccccc1` (stereo not given), the call was inactive.
Regarding `CN(C)N`, the molecule was classed as inactive.
For `CCOP(O)OCC` the value was “inactive”.
For `Cc1cc(C)c(C2=C(OC(=O)CC(C)(C)C)C3(CCCC3)OC2=O)c(C)c1` the value was “inactive”; for `CC1CCCC1.[C-]#[O+].[C-]#[O+].[C-]#[O+].[Mn]`, “inactive”.
For `CCOC(=O)NC(=S)Nc1ccccc1NC(=S)NC(=O)OCC` the value was “inactive”.
As to `CCCCCCCCCCCCCCCC[N+](C)(C)C`, the result was inactive.
In the case of `CC(C)c1ccc(O)cc1` it was “inactive”; in that of `O=C(CCl)c1ccccc1`, “inactive”; in that of `CCCC=NO`, “inactive”.
In the case of `O=P(O)(Oc1ccccc1)Oc1ccccc1` it was “inactive”; in that of `CC(Cc1ccc(C(C)(C)C)cc1)CN1C[C@@H](C)O[C@@H](C)C1` (stereo not given in full), “inactive”.
As to `O=C(O)CCl`, the molecule was classed as inactive.
For `Nc1cc(Cl)cc(Cl)c1` the value was “inactive”; for `Cc1ccc(C)c2ccccc12`, “inactive”; for `CCc1cccc(C)c1N(C(=O)CCl)[C@@H](C)COC`, “inactive”.
For `Oc1ccc(Cl)cc1` the value was “inactive”.
As to `Cc1ccc(OP(=O)(Oc2ccc(C)cc2)Oc2ccc(C)cc2)cc1` (tested in a mixture with another compound), the molecule was called inactive.
`CC[N+](=O)[O-]`: the result was inactive.
For `CN(C)C(=O)C(c1ccccc1)c1ccccc1` the value was “inactive”; for `CCC(=O)c1ccc(Cl)cc1`, “inactive”.
In the case of `O=[N+]([O-])O` it was “inactive”; in that of `CC(=O)c1cc2c(cc1C)C(C)(C)C(C)CC2(C)C` (stereo not given), “inactive”; in that of `CC(C)(c1cc(Cl)c(O)c(Cl)c1)c1cc(Cl)c(O)c(Cl)c1`, “inactive”.
For `c1cc[n+]2c(c1)-c1cccc[n+]1CC2` the value was “inactive”.
Consider `O=C(NC(=O)c1c(F)cccc1F)Nc1ccc(Oc2ccc(C(F)(F)F)cc2Cl)cc1F`, for which the molecule was called inactive.
For `CC1(C)[C@H](C(=O)O[C@H](C#N)c2cccc(Oc3ccccc3)c2)[C@@H]1C=C(Br)Br` the value was “inactive”; for `O=C(NCNC(=O)NC1C(=O)NC(=O)N1CO)NC1C(=O)NC(=O)N1CO` (stereo not given), “inactive”.
With `CC(C)(O)C#N`, the molecule was called inactive.
As for `N#CCCCCC#N`, the call was inactive.
For `CC(C)(Cl)Cl` the value was “inactive”.
For `CCOP(=O)(OCC)OCC` the value was “inactive”; for `CC(C)C#N`, “inactive”; for `CCOP(=O)(OCC)Oc1ccc([N+](=O)[O-])cc1`, “inactive”.

Source of the values: PubChem BioAssay (EPA / NIEHS).
